PubChem BioAssay AID686978 (National Center for Advancing Translational Sciences (NCATS), 2013)
Values joined by “and” are separate entries in the source; they are usually repeats but may differ in a detail not shown here. Identical values can stand only once. The whole screen tested about 420,000 compounds, of which about 64,000 (15%) were called active. Not shown: some 27% with an inconclusive outcome. The list is a sample of the results. A number with no mark means an inactive call. The call rests on the fitted dose curve; in most records, active means well fitted inhibition curve with a large enough effect; inconclusive means small, poorly fitted or top-dose-only effect; inactive means flat fitted curve, though single readings scatter.

Assay: qHTS for Inhibitors of human tyrosyl-DNA phosphodiesterase 1 (TDP1): qHTS in cells in absence of CPT; further: nearly all actives have a fitted effect of over 55% in size
Details: DT40 Tdp1-/- hTDP1 cells, no CPT, ATP luminescence, 48 h; activity change, negative = growth inhibition: at 46.2 µM (top of the series)
How it was run: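 Compound effects on proliferation are scored in DT40 Tdp1-/-;hTDP1 cells in the absence of CPT. ATP levels (CellTiter-Glo luminescence) are recorded after a ≥48 hr, 37 °C incubation.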
On the % scale 0 is the no-effect control and ±100 the full control effect; potency means the concentration at half of the fitted maximal effect.

Compound	activity change, negative = growth inhibition	Potency
COc1ccc(/C=N/NC(=O)Nc2ccc3nsnc3c2)c(OC)c1	14.1%	–
Cc1ccc2nc(COc3cccc(NC(=O)Nc4ccc(C)c(Cl)c4)c3)cc(=O)n2c1	-20.4%	–
CCc1ccc(OCC(O)CN2CCN(CCO)CC2)cc1 (stereo unspecified)	5.07%	–
CCCCCc1c(Cc2ccccc2)ncn1CCc1ccccc1OC	–	2.59 µM (active)
COc1ccc(NC(=O)[C@H](NC(=O)[C@@H]2Cc3ccccc3CN2)c2ccccc2)cc1	8.27%	–
C/C(Nc1ccc2oc(=O)ccc2c1)=C1/C(=O)CC2[C@@H]1C2(C)C (stereo partly specified)	-12.6% [at 9.04 µM]	–
O=C(CN1C2=NCCN2c2ccccc21)c1cccs1	-19.9%	–
Cc1cc(C)nc(NC2=NCC(=O)N2c2ccc(Cl)cc2)n1	-7.59%	–
COCCNC(=O)CSc1nc(N)c(NC(=O)c2ccco2)c(=O)[nH]1	17.3%	–
Cc1cccc(C)c1NC(=O)CN(C)C(=O)CCC(=O)c1ccccc1	6.97%	–
O=C(c1cccc(S(=O)(=O)Nc2ccccc2Cl)c1)N1CCN(C(=O)c2ccco2)CC1	1.12%	–
CC1=NOC(=O)/C1=C\c1ccccc1	-19.8%	–
Cc1cccc(C(=O)c2cccc(C)c2)c1	-9.07%	–
COc1cc([N+](=O)[O-])ccc1NC(=S)N1CCN(c2ccccn2)CC1	-15.4%	–
CC(C)(C)c1ccc(NC(=O)COC(=O)CCc2nc3ccccc3c(=O)[nH]2)cc1	-21.3%	–
Cc1ccc(-n2nc3c(c2NC(=O)CCC2CCCCC2)CS(=O)C3)cc1 (stereo unspecified)	-21.2%	–
COc1cc2c(cc1OC)C(COc1ccc(F)cc1)N(C(=O)c1ccccc1F)CC2 (stereo unspecified)	–	16.4 µM (active)
COc1ccc(C2C(=O)N(C3CCCCCC3)CC(=O)N2CCc2ccc(Cl)cc2)cc1OC (stereo unspecified)	–	23.1 µM (active)
Cc1ccc(C)c(NC(=O)CCC(=O)N/N=C2/CC(=O)CC(C)(C)C2)c1	-11.3%	–
CC1CCCN(CC(=O)Nc2cc(Cl)ccc2Oc2ccccc2)C1 (stereo unspecified)	–	16.4 µM (active)
CCOC(=O)c1c(-c2cccc(N)c2)cn2ccccc12	2.26%	–
COc1ccc(S(=O)(=O)NC(C)C(=O)NCc2ccncc2)cc1Cl (stereo unspecified)	-28.8%	–

Compound	activity change, negative = growth inhibition	Potency
CC1(C)CC(=O)C(CC(=O)N2CCC(Cc3ccccc3)CC2)C(=O)C1	-13.8%	–
COCCNC(=O)C(c1ccc(C)o1)N(Cc1ccccc1)C(=O)Cn1nnc2ccccc21 (stereo unspecified)	-18.4%	–
O=c1c2ccccc2ncn1CCCCOc1ccccc1F	0.355%	–
CC1(C(=O)NS(=O)(=O)c2ccccc2Cl)CCN1C(=O)c1cccc(F)c1 (stereo unspecified)	-10.8%	–
Oc1cccc(CCc2ccccn2)c1	-0.0969%	–
CCCS(=O)(=O)N1CCC(C(=O)NCCCN(C)Cc2ccccc2)CC1	-0.239%	–
CN(C)S(=O)(=O)N1CCC(Oc2cccc(C(=O)NCCCC3CCCC3)c2)CC1	–	7.31 µM (active)
Cc1cc(C)n(-c2nnc(C)n2NC(=O)c2cccc(Cl)c2)n1	-4.6%	–
CN(C)CCCN(C(=O)COc1ccccc1)c1nc2c(Cl)cccc2s1	19.3%	–
COc1cc(-c2c(-c3ccc4c(c3)OCO4)noc2C)ccc1F	–	17.8 µM (active) and 16.4 µM (active)
COc1cccc(C(=O)N(Cc2cccc(Cl)c2)Cc2ccco2)c1	–	14.6 µM (active)
O=C(NNc1cc(Cl)ccc1Cl)c1cccnc1Cl	-2.92%	–
CCCS(=O)(=O)NC(=O)C1(C)CCCN(C(=O)c2cc(C)on2)C1 (stereo unspecified)	0.826%	–
O=C(Cc1ccccc1)Nc1cccc(C(=O)N/N=C/c2ccco2)c1	-23.6%	–
Cc1ccc(CN2CC(C(=O)NNC(=O)Cn3ccc(C(F)(F)F)n3)CC2=O)cc1 (stereo unspecified)	8.84%	–
CCC(C)(C(=O)Nc1ccccc1C)N(C(=O)CNC(C)=O)c1ccc(C)cc1 (stereo unspecified)	-15.5%	–
CCNS(=O)(=O)c1ccc(CCC(=O)N2CCN(c3cc(Cl)ccc3C)CC2)cc1	–	11.6 µM (active)
COc1cccc(C(=O)Nc2ccc3nc4n(c(=O)c3c2)CCCCC4)c1	–	20.6 µM (active)
CCCCCN(C(=O)NC(=O)Nc1ccccc1OC)S(C)(=O)=O	-17.8%	–
COc1cccc(CNC(=O)C(NS(=O)(=O)c2ccc3nc(C)sc3c2)C(C)C)c1 (stereo unspecified)	-22.3%	–
CC(=O)c1ccc(S(=O)(=O)N2CCC3(CC2)OCCO3)cc1	-24.6%	–
O=C(Cc1ccccc1F)NC1CCSc2ccccc21 (stereo unspecified)	-9.14%	–

Compound	activity change, negative = growth inhibition	Potency
O=C(CSc1nnc(-c2ccco2)o1)NCC(=O)c1ccccc1	-11.8%	–
Cc1ccc(NC(=O)O/N=C/c2cccc([N+](=O)[O-])c2)cc1	11.3%	–
COc1ccc(Cl)cc1NC(=O)CN1CCN(C(=O)N2CCOCC2)CC1	-16.6%	–
COc1ccc(Cl)cc1C=CC=Nc1ccc(S(N)(=O)=O)cc1	–	16.4 µM (active)
CCn1c(/C=N/NC(=O)c2ccc(OC)cc2)nc2ccccc21	–	16.4 µM (active)
NC(=O)N1CCCC1C(=O)Nc1ccc(Cl)c(Cl)c1 (stereo unspecified)	-28.7%	–
COc1ccc(S(=O)(=O)NCC(c2ccc(C)cc2)N2CCN(C)CC2)cc1OC (stereo unspecified)	-15.7%	–
CN1c2ccc(Cl)cc2-c2nc(SCC(=O)Nc3cc(F)ccc3F)ncc2S1(=O)=O	–	23.1 µM (active)
CCn1cc(C(=O)NCc2ccccc2)c(=O)c2cc(S(=O)(=O)N3CCCCC3)ccc21	–	7.31 µM (active)
C[N+](C)(C)CCCCCNCC12CC3CC(CC(C3)C1)C2	-2.06%	–
COc1ccccc1N1CCN(C(=O)c2ccc(Cl)c(S(=O)(=O)N3CCCC3)c2)CC1	–	18.4 µM (active)
CN(C)c1cccc(C(=O)N2CCC(n3nccc3NC(=O)C3CCOC3)CC2)c1 (stereo unspecified)	1.6%	–
COc1ccc(C2CC(c3cccs3)=NN2C(=O)CSc2nncs2)cc1OC (stereo unspecified)	-23.6%	–
O=C(NC(=S)Nc1ccc(Cl)c(C(=O)O)c1)c1cncc(Br)c1	24.7%	–
CCn1c(SCC(=O)Nc2cc(C)ccc2C)nnc1-c1cnccn1	-12%	–
COc1ccccc1C1/C(=C(/O)c2ccc(OC(C)C)cc2)C(=O)C(=O)N1c1cc(C)on1 (stereo unspecified)	-14.2%	–
CCC(C)CN1C(=O)CN(S(C)(=O)=O)CC1(C)C(=O)Nc1ccc2c(c1)OCCO2 (stereo unspecified)	-8.04%	–
CC(=O)Oc1ccc(OC(C)=O)c2c1C1C=CC2CC1	–	16.4 µM (active)
COC(=O)c1noc(C)c1-c1ccnn1C(=O)c1ccc(Cl)cc1	3.11%	–
COc1ccccc1C(=O)OCC(=O)Nc1cccc(S(=O)(=O)NC2=NCCCCC2)c1	-28.2%	–
Brc1ccc(-c2n(-c3ccccn3)c3ccccc3[n+]2-c2ccccn2)cc1	–	13 µM (active)
Cc1ccccc1/C=C\c1nc(O)c([N+](=O)[O-])c(=O)[nH]1	1.57%	–

Compound	activity change, negative = growth inhibition	Potency
Cc1cc(C)cc(NC(=O)CCCc2nc(-c3ccccc3Cl)no2)c1	-11.2%	–
NC(=O)c1ccc(N2CCCC2)nc1	-8.99%	–
N#C/C(=C(/O)COc1cccc2ccccc12)c1nc2ccccc2[nH]1	-9.31%	–
CCC(NC(=O)C1CCCC1)c1ccc(C)cc1 (stereo unspecified)	-3.25%	–
Cc1nn(-c2ncccn2)c2c1C(=O)CC(C)(C)C2Br (stereo unspecified)	–	20.6 µM (active)
Cc1ccc(OCC(=O)NNC(=S)NCc2ccccc2)cc1	-7.21%	–
O=C(Nc1ccc(-c2cscn2)cc1)C1CCCN(Cc2ccc(CO)o2)C1 (stereo unspecified)	-0.798%	–
Cc1c(CN2CCC(C)CC2)c(=O)n(-c2ccccc2)n1C	0.472%	–
CC(=O)NCC(=O)N(C)C(C(=O)Nc1ccc2c(c1)OCCO2)c1ccccc1 (stereo unspecified)	-10.1%	–
CCCCCc1c(-c2ccc(OC)c(OC)c2)ncn1CCc1ccccc1OC	–	2.59 µM (active)
O=C(Nc1nsc(-c2ccccc2)n1)c1ccncc1	-26.7%	–
CC(C)(C)NC(=O)NC(=O)COC(=O)Cc1ccc(Cl)cc1Cl	-0.501%	–
Cc1nn(-c2cc(Cl)ccc2N)c(=O)c2ccccc12	-14.5%	–
CC(C)(C)N1C(=O)c2c(C(=O)OCc3ccccc3)[nH]c(-c3ccccc3)c2C1=O	-7.09%	–
COC(=O)[C@@H](NC(=O)NCc1cccc(OC)c1)C(C)C	-10.4%	–
COc1ccc(/C(O)=C2/C(=O)C(=O)N(CCCN(C)C)C2c2ccccc2)cc1OC (stereo unspecified)	-4.33%	–
CC(=O)c1ccc(NC(=O)c2sc3nc4n(c(=O)c3c2C)CCCCC4)cc1	–	13 µM (active)
CC(Nc1ccccc1)c1cccnc1 (stereo unspecified)	4.56%	–
O=C(NCCCc1ccccc1)C(=O)c1c[nH]c2ccccc12	-16.1%	–
CCC1OC(c2ccc([N+](=O)[O-])cc2)=Nc2ccccc21 (stereo unspecified)	-0.861%	–
CN(C(=O)c1ccc(NC(=O)Cc2cccc(NC(=O)C3CCN(C(=O)c4ccccc4)CC3)c2)cc1)C1CC1	1.83%	–
N/C(=N\OC(=O)CCc1ccccc1)c1ccc(Cl)cc1	-18.2%	–

Compound	activity change, negative = growth inhibition	Potency
Cc1ccc(N2C(=O)C(CC(=O)Nc3cccc(F)c3)N(CCc3ccncc3)C2=O)cc1 (stereo unspecified)	-19.1%	–
O=c1nc(N/N=C/c2ccco2)cn[nH]1	-3.94%	–
Cc1ccc(N(NC(=O)C(C)(C)O)C(=O)c2ccccc2)cc1C	-27%	–
CCN(CC(=O)NCc1cccs1)C(=O)c1ccc(OC)c(S(=O)(=O)N2CCOCC2)c1	-13.2%	–
CCc1nn(CC(=O)NCC(C)c2ccccc2)c(=O)c2cc3occc3n12 (stereo unspecified)	-24.4%	–
Nc1ncnc2c1ncn2C1CC(O)C(CO)O1 (stereo unspecified)	–	4.61 µM (active)
CN1/C(=C\C(=O)c2cccnc2Cl)C(C)(C)c2ccccc21	–	16.4 µM (active)
O=C(OCC(=O)N1CCCCCC1)c1cnc(Cl)c(Cl)c1	8.48%	–
O=C(COC(=O)c1ccccc1SCC(=O)NC1CCCCC1)NC1CCCCC1	–	inactive
COc1cc(NC(=O)C2CC(c3ccccc3O)=NO2)c(OC)cc1Cl (stereo unspecified)	-15%	–
CCOC(=O)CCP(=O)(O)C(O)(c1ccccc1)c1ccccc1	-9.03%	–
O=C(Nc1cccc(Cl)c1)c1cc(S(=O)(=O)N2CCCCC2)c[nH]1	3.97%	–
Cc1ccc(C(=O)NNC(=O)OC(C)(C)C)c(Cl)c1	-5.16%	–
CCOc1ccc(NC(=O)CCS(=O)(=O)c2ccc3c(c2)CCCN3C(=O)CC)cc1	-11.2%	–
C=CCn1c(C)cc(C(=O)CN2C(=O)c3ccccc3C2=O)c1C	-25.9%	–
CCC(C)N(C(=O)COC(=O)c1nc(Cl)ccc1Cl)C1CCS(=O)(=O)C1 (stereo unspecified)	–	inactive
O=C(O)C1C2C=CC(O2)C1C(=O)NCCc1cccc(Cl)c1 (stereo unspecified)	-8.8%	–
O=C(NC1(C(F)(F)F)NC(=O)N(Cc2cccnc2)C1=O)c1ccccc1Cl (stereo unspecified)	-2.04%	–
